Measured values taken from PubChem BioAssay (NCATS).
Inconclusive results are not listed. Activity calls are given as the source filed them. Unless noted, calls come from the whole dose curve; as a rule, active = well fitted curve in the direction sought with a large enough effect; inconclusive = small, poorly fitted or top-dose-only effect, or another doubt; inactive = no such curve, though single readings can be large; an effect the other way counts as inactive or inconclusive.

How the values were obtained:
[1] = Cell Viability - BJ (AID 421; calls by dose curve;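 note: potency is the fitted concentration of half-maximal effect; cells exposed to compound for 40 hours at 37 °C before readout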); conditions: BJ fibroblast viability, qHTS
Method in brief: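 Luminescent ATP signal (CellTiter-Glo, 20 min at room temperature) served as the read-out of viable BJ cells after 40 hours of compound treatment. Responses were scaled between DMSO and 100 uM tamoxifen, and AC50 values were obtained by Hill modeling.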

[2] = Cell Viability - Jurkat (AID 426;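 active = dose-dependent loss of cell ATP signal giving a full or clear fitted curve, ranked by lower potency value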; note: potency is the fitted concentration of half-maximal effect); conditions: qHTS
Method in brief: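 Seed 5000 Jurkat E6-1 cells/well; add compound; incubate 40 hr at 37 °C; add CellTiter-Glo; wait 20 min at room temperature; read luminescence. Fit concentration-response with Hill equation for AC50.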

[3] = Cell Viability - Hek293 (AID 427;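 active = compounds whose dose-response curve shows a full or clear partial loss of cell viability, called from curve shape rather than a numeric limit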;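 note: potency is the fitted concentration of half-maximal effect; cells exposed to compound for 40 hours at 37 °C before reading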); conditions: qHTS
Method in brief: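 Luminescent ATP read-out (CellTiter-Glo, 20 min RT) after 40 hr compound exposure at 37 °C in complete medium. Signal normalized to DMSO (basal) and 100 uM tamoxifen (100% inhibition); concentration-response fitted with the standard Hill equation to give AC50.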

[4] = Cell Viability - HepG2 (AID 433; calls by dose curve;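 note: potency is the fitted concentration of half-maximal effect; potency for ATP loss meaning cytotoxicity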); conditions: qHTS
Method in brief: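 ATP luminescence (CellTiter-Glo) after 40 h compound exposure, 37 °C, HepG2, 1500 cells/well, complete medium. Normalized: DMSO = basal, 100 uM tamoxifen = 100% inhibition. AC50 via standard Hill equation.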

[5] = Cell Viability - MRC5 (AID 434; calls by dose curve;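 note: potency is the fitted concentration of half-maximal effect; potency reflects cytotoxicity seen as loss of intracellular ATP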); conditions: MRC5 lung fibroblast viability, qHTS
Method in brief: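 MRC5 normal human lung fibroblasts, 1500 cells/well, exposed to compound for 40 hr at 37 C. Cellular ATP was read by CellTiter-Glo luminescence; data normalized to DMSO and 100 uM tamoxifen, with AC50 from Hill fits.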

[6] = Cell Viability - SK-N-SH (AID 435; calls by dose curve; note: potency is the fitted concentration of half-maximal effect); conditions: SK-N-SH neuroblastoma cell viability qHTS
Method in brief: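 CellTiter-Glo ATP luminescence, 20 min RT read; cells pre-plated 5 hr, compound 40 hr at 37 °C, 1500 cells/well, complete medium. Normalized DMSO = 0, 100 uM tamoxifen = 100% inhibition; Hill-fit AC50.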

[7] = target: Mitogen-activated protein kinase 10 (Mus musculus) (UniProt Q61831); assay: JNK3 AlphaScreen Assay (AID 530; active = well fitted curve in either direction with a large enough effect, not every such curve was filed as active;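 note: kinase came from lysate of stimulated human HepG2 cells; signal reports phosphorylation of biotinylated GST-cJun 1-79 at Ser73 with 10 µM ATP; series mostly up to about 57 µM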)
Method in brief: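 qHTS format: compounds tested as titrations against IL-1beta/TNF-alpha-activated HepG2 lysate JNK3 with biotin-GST-cJun substrate and 10 uM ATP at room temperature. Loss of anti-phospho-cJun AlphaScreen signal indicates inhibition.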

[8] = Cell Viability - N2a (AID 540); note: nearly all actives have a fitted effect of over 45% in size
Method in brief: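 First, 1500 N2a cells per well incubate 5 hr at 37 °C; next, compounds are added and incubated 40 hr at 37 °C; finally CellTiter-Glo is added and luminescence read after 20 min, with AC50 derived by Hill modeling.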

[9] = Cell Viability - HUV-EC-C (AID 542); note: nearly all actives have a fitted effect of over 35% in size
Method in brief: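 Decrease in cellular ATP, quantified by luciferase luminescence, reflects toxicity in normal human vascular endothelial HUV-EC-C cells given compound for 40 hr in complete culture medium. Values are AC50s from concentration-response curves.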

[10] = Cell Viability - H-4-II-E (AID 543); note: nearly all actives have a fitted effect of over 35% in size
Method in brief: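 Here, cytotoxicity is measured in the rat hepatoma line H-4-II-E as loss of intracellular ATP after 40 hr compound treatment, detected by luciferase luminescence.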

[11] = Cell Viability - SH-SY5Y (AID 544); note: nearly all actives have a fitted effect of over 55% in size
Method in brief: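 Cytotoxicity is scored as a concentration-dependent fall in intracellular ATP in human SH-SY5Y cells treated 40 hr in complete culture medium. Potency is expressed as AC50 from a Hill equation fit.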

[12] = Cell Viability - Renal Proximal Tubule (AID 545); note: nearly all actives have a fitted effect of over 40% in size
Method in brief: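 Rat kidney proximal tubule cells, freshly isolated; 1000 cells/well, 5 hr settle, compound 40 hr 37 °C. CellTiter-Glo 20 min RT, luminescence read. AC50 by standard Hill fit.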

[13] = Cell Viability - Mesenchymal (AID 546);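 note: cells exposed to compound for 40 hours before reading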
Method in brief: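 Human kidney mesenchymal cells from normal renal glomeruli, 1000 cells/well, rested 5 hr at 37 °C, then treated 40 hr at 37 °C in complete medium. Cellular ATP read by CellTiter-Glo luminescence; AC50 from Hill-equation fits.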

[14] = Cellular Toxicity (caspase-3) HepG2 (AID 654);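 note: cells exposed to compound for 16 hours before reading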
Method in brief: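 qHTS, HepG2, 1500 cells/well, complete medium; cpd 16 h 37 °C; Caspase-Glo 3/7, 20 min RT; lum. Norm: DMSO vs 100 uM tamoxifen; AC50 Hill fit.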

[15] = Cellular Toxicity (caspase-3) Jurkat (AID 655);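 note: cells exposed to compound for 16 h at 37 °C before reading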
Method in brief: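 Luminescent caspase-3/7 readout (aminoluciferin substrate cleavage) in human T-cell leukemia Jurkat cells after 16 hr compound exposure. Concentration-response normalized to DMSO and 100 uM tamoxifen; AC50 by standard Hill equation.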

[16] = Cellular Toxicity (caspase-3) HUV-EC-C (AID 656)
Method in brief: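 Luminescent caspase-3/7 activation (aminoluciferin substrate cleavage) in HUV-EC-C cells after 16 hr compound exposure, 37°C. Signal normalized to DMSO basal and 100 uM tamoxifen as 100%; AC50 from concentration-response fitted with the Hill equation.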

[17] = Cellular Toxicity (caspase-3) SHSY5Y (AID 657)
Method in brief: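 Luminescent caspase-3/7 readout (aminoluciferin release) in SH-SY5Y cells after 16 h compound exposure in complete medium. Activity scaled between DMSO basal and 10 uM staurosporine as 100%; concentration-response fitted to Hill equation for AC50.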

[18] = Cellular Toxicity (caspase-3) BJ (AID 658)
Method in brief: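 BJ human foreskin fibroblasts, 1000 cells/well, treated 16 hours at 37 °C in complete medium; caspase 3/7 activity by Caspase-Glo luminescence after 1 hr at room temperature. Normalized to DMSO and 10 uM staurosporine; AC50 from Hill fits.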

[19] = Cellular Toxicity (caspase-3) MRC-5 (AID 659)
Method in brief: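 MRC-5 human normal lung fibroblasts, 1500 cells/well, treated 16 h at 37 °C in complete medium. Caspase 3/7 measured by Caspase-Glo luminescence after 1 h at room temperature. Normalized to DMSO and 10 uM staurosporine; AC50 from Hill fit.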

[20] = Cellular Toxicity (caspase-3) Mesangial (AID 660);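 note: combined caspase 3 and 7 activity read by Caspase-Glo luminescence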
Method in brief: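 Concentration-response qHTS: compound-induced rise in caspase 3/7 luminescence in human mesangial cells after 16 h, normalized to DMSO and 100 uM tamoxifen controls.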

[21] = Cellular Toxicity (caspase-3) SK-N-SH (AID 661)
Method in brief: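 Caspase 3/7 activation is measured as a luminescence increase from aminoluciferin released by substrate cleavage in SK-N-SH cells after 16 hr compound treatment; values are AC50 from concentration-response curves.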

[22] = Cellular Toxicity (caspase-3) H-4-II-E (AID 663);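 note: cells exposed to compound for 16 hr before readout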
Method in brief: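 Rat hepatoma H-4-II-E cells (1500/well) plated 5 hr, then exposed to compound titrations for 16 hr at 37 °C. Caspase-Glo 3/7 luminescence read after 20 min at RT; data normalized to DMSO and 100 uM tamoxifen, AC50 from Hill fits.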

[23] = Cellular Toxicity (caspase-3) Hek293 (AID 664);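 note: cells exposed to compound for 16 h at 37 °C before readout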
Method in brief: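 Activation of caspase-3/7 is measured as increased luminescence from cleaved peptide-aminoluciferin substrate in HEK293 cells treated 16 hours at 37 °C. AC50 values come from Hill-equation fits of concentration-response data.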

[24] = Cellular Toxicity (caspase-3) N2a (AID 665);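 note: compound exposure lasted 16 h at 37 °C before readout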
Method in brief: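 Plated mouse neuroblastoma N2a cells received titrated compounds for 16 h in complete medium. Caspase activity was then detected with a peptide-aminoluciferin luminescent reagent.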

[25] = Cellular Toxicity (caspase-3) NIH 3T3 (AID 666)
Method in brief: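 Concentration-response qHTS in NIH 3T3 mouse fibroblasts scores caspase-3/7 activation as rising luminescence after 16 hr compound exposure. Signals are scaled between DMSO-only and 100 uM tamoxifen.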

[26] = Cellular Toxicity (caspase-3) Renal Proximal Tubule (AID 667);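 note: cells exposed to compound for 16 hours at 37 °C before detection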
Method in brief: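 Luminescent caspase 3/7 signal from peptide-aminoluciferin cleavage measures apoptosis in freshly isolated rat kidney proximal tubule cells after 16 h compound exposure. Concentration-response data are normalized to DMSO and 10 uM staurosporine, and AC50 values come from Hill equation fits.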

[27] = target: Cytochrome P450 3A4 (Homo sapiens) (UniProt P08684); assay: qHTS Assay for Inhibitors and Substrates of Cytochrome P450 3A4 (AID 884); note: series mostly up to about 57 µM; nearly all actives have a fitted effect of over 50% in size
Method in brief: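 20 nM human CYP3A4 with 25 uM Luciferin-PPXE (at KM) in 200 mM KPO4, preincubated 10 min with compound; NADPH regeneration started a 60 min RT reaction. Luciferin detected by luminescence, normalized to 57 uM ketoconazole as full inhibition.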

[28] = Cell Viability - LYMP2-001 (AID 921); note: series mostly up to about 92 µM; nearly all actives have a fitted effect of over 70% in size
Method in brief: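 CellTiter-Glo luminescence (intracellular ATP) after 24 hr compound exposure at 37 C, 2500 lymphoblastoid cells/well in complete medium. AC50 fitted with standard Hill equation; tetraoctylammonium bromide positive control.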

[29] = MultiTox-Fluor Cytotoxicity Assay - LYMP1-001 - Dead Cells (AID 946)
Method in brief: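 AC50 from Hill fit of concentration-response; data normalized to DMSO (basal) and 15 uM tetraoctylammonium bromide (100%). LYMP1-001 lymphoblastoid cells, 2500/well, 16 hr compound at 37 C; dead-cell protease fluorescence, Ex/Em 485/520.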

[30] = MultiTox-Fluor Cytotoxicity Assay - LYMP1-001 - Live Cells (AID 947)
[31] = Cell Viability - LYMP1-002 - Assay at 16 hr (AID 948)
Method in brief: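 LYMP1-002 human lymphoblastoid cells, 2500/well; 5 hr 37 C; cpd 16 hr 37 C; CellTiter-Glo 30 min RT; luminescence (ATP). Concentration-response, Hill-fit AC50. Pos ctrl tetraoctylammonium bromide.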

[32] = MultiTox-Fluor Cytotoxicity Assay - LYMP1-002 - Live Cells (AID 955)
Method in brief: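 Cytotoxicity in the human lymphoblastoid line LYMP1-002 is measured as loss of live-cell protease activity after 16 h treatment in complete culture medium. AC50 is derived from Hill-equation fits of qHTS concentration-response data.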

[33] = MultiTox-Fluor Cytotoxicity Assay - LYMP1-002 - Dead Cells (AID 960); note: nearly all actives have a fitted effect of over 60% in size
Method in brief: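 Acute cytotoxicity in a human lymphoblastoid line is scored as rising dead-cell protease signal after 16 hr exposure at 37 C, measured fluorometrically (485/520).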

[34] = MultiTox-Fluor Cytotoxicity Assay - LYMP1-003 - Dead Cells (AID 961); note: nearly all actives have a fitted effect of over 70% in size
Method in brief: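 Human lymphoblastoid LYMP1-003 cells (2500/well) were treated with compounds for 16 hr at 37 C in complete medium. Dead-cell protease release was read by bis-AAF-R110 fluorescence (Ex/Em 485/520). AC50 came from Hill fits, normalized to DMSO and 15 uM tetraoctylammonium bromide.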

[35] = MultiTox-Fluor Cytotoxicity Assay - LYMP1-003 - Live Cells (AID 962);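 note: cytotoxic hits lower the live-cell protease signal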
Method in brief: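 Cells plated at 2500 per well and incubated 5 hr; compounds added and incubated 16 hr at 37 C; MultiTox-Fluor reagent added for 60 min at room temperature; fluorescence of liberated AFC measured at 405/510 nm.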

[36] = Cell Viability - LYMP1-003 - Assay at 24 hr (AID 963)
Method in brief: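 Acute toxicity in LYMP1-003 lymphoblastoid cells: 24 hr compound treatment at 37 C, ATP measured with CellTiter-Glo after 30 min at room temperature. AC50 derived by fitting the Hill equation to qHTS titrations.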

[37] = Cell Viability - LYMP1-003 - Assay at 40 hr (AID 964); note: series mostly up to about 92 µM; nearly all actives have a fitted effect of over 60% in size
Method in brief: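 This qHTS cytotoxicity screen treats human lymphoblastoid cells (LYMP1-003) with compounds for 40 hr and quantifies cellular ATP via luciferase luminescence.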

[38] = Cell Viability - LYMP2-003 (AID 965);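 note: cells exposed to compounds for 24 h before reading; nearly all actives have a fitted effect of over 50% in size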
Method in brief: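 CellTiter-Glo luminescence (cellular ATP) after 24 h compound exposure at 37 C in complete medium; 2500 cells/well, 5 h settling beforehand. Concentration-response fitted to standard Hill equation for AC50. Tetraoctylammonium bromide served as positive control.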

[39] = Cell Viability - LYMP2-004 (AID 966); note: nearly all actives have a fitted effect of over 65% in size
Method in brief: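 Acute toxicity is scored as a concentration-dependent drop in intracellular ATP, quantified by luciferase luminescence, in human lymphoblastoid cells exposed to compound for 24 hr. AC50 derives from Hill-equation modelling.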

Measured: Potency

Sequence of Cytochrome P450 3A4 (Homo sapiens) (P08684 whole entry, looked up): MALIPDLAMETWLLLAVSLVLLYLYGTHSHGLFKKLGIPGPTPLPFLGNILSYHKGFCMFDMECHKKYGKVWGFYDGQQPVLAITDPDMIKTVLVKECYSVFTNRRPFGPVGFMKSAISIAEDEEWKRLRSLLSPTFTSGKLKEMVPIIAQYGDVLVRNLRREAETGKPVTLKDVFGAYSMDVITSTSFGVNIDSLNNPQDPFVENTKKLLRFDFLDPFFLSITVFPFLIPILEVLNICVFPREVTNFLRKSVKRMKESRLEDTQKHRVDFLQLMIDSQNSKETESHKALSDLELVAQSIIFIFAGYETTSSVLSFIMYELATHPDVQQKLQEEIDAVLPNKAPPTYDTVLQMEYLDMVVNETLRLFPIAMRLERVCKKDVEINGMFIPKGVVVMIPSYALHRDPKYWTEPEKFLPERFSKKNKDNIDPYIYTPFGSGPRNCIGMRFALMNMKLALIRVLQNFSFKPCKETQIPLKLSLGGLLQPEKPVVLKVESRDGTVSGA

C[C@@H]1[C@H](O)[C@@H](C)/C=C/C=C/C=C/C=C/C=C/C=C/C=C/[C@H](O[C@@H]2O[C@H](C)[C@@H](O)[C@H](N)[C@@H]2O)C[C@@H]2O[C@](O)(C[C@@H](O)C[C@@H](O)[C@H](O)CC[C@@H](O)C[C@@H](O)CC(=O)O[C@H]1C)C[C@H](O)[C@H]2C(=O)O
inactive: [1] > 92 µM | [2] > 92 µM | [3] > 92 µM | [4] > 92 µM | [5] > 92 µM | [6] > 92 µM | [7] | [8] | [9] | [10] | [11] | [12] | [13] | [14] | [15] | [16] | [17] | [18] | [19] | [20] | [21] | [22] | [23] | [24] | [25] | [26] | [27] | [28] | [29] | [30] | [31] | [32] | [33] | [34] | [35] | [36] | [37] | [38] | [39]
